This passage reports growth results from PubChem BioAssay (NCI).

Holding throughout (experiment): NCI-60 one-dose screen, 48 h (100 = growth as untreated, 0 = no growth, -100 = all killed)
In one experiment the test system is HCT-15 colon. The note with it: 10 µM unless noted.
For the next experiment, the system named is HT29 colon. The note with it: 10 µM unless noted.
Another experiment concerns SNB-19 CNS. The note with it: 10 µM unless noted.
Another experiment deals with U251 CNS. The note with it: 10 µM unless noted.
The subject of the next experiment is PC-3 prostate. The conditions noted are these: 10 µM unless noted.
The next experiment deals with SK-MEL-5 melanoma. The conditions noted are these: 10 µM unless noted.
Another experiment deals with UACC-62 melanoma. The conditions noted are these: 10 µM unless noted.
The subject of another experiment is LOX IMVI melanoma. The conditions noted are these: 10 µM unless noted.
In the next experiment the test system is SNB-75 CNS. The conditions noted are these: 10 µM.
The next experiment has as its system SK-MEL-28 melanoma. The note with it: 10 µM unless noted.

The panel holds about 83,000 compounds, 20% with a hit somewhere; the sample as a whole holds those more often.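 Single-concentration screen, 48 h exposure, 96-well plates. Endpoint: percent growth. Below 10 = active.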 Values without a mark were called inactive. Calls of active or inactive are those of the source.

For the compound `O=[N+]([O-])c1ccc(C(c2ccccc2)c2ccccc2)cc1`, the growth with HCT-15 colon is 86.4%; in the experiment on HT29 colon, 84.4%; with SNB-19 CNS, 96.9%; with U251 CNS, 102%; with PC-3 prostate, 94.1%; in the experiment with SK-MEL-5 melanoma, 96.7%. For the same compound, the growth is 85.5% with UACC-62 melanoma and 69.7% with LOX IMVI melanoma.
`CCCN=C1NC(=O)/C(=C/c2nc(-c3ccc(OC)cc3)n3ccccc23)S1`: the growth in the experiment on HCT-15 colon is 84.8%; in the experiment on HT29 colon it was 99.3%; in the experiment on SNB-75 CNS it was 96.5%; in the experiment on SNB-19 CNS, 80.8%; in the experiment with U251 CNS, 52.9%; in the experiment with PC-3 prostate, 85.9%. In addition, the results for the growth in the experiment with SK-MEL-5 melanoma, with LOX IMVI melanoma and in the experiment on SK-MEL-28 melanoma were 64.9%, 52.7% and 111%, respectively.
Take `CC[N+](CC)=c1cc2oc3cc(N(C)C)ccc3nc-2cc1C`: the growth with HCT-15 colon was 47.4%; with HT29 colon it was 28.3%; with SNB-19 CNS it was 31.8%; with U251 CNS, 1.74% (active); with PC-3 prostate it was 10.8%; with SK-MEL-5 melanoma, 7.58% (active). For the same compound, the growth with UACC-62 melanoma is 62.7%; with LOX IMVI melanoma, 16.8%.
Turning to `COc1ccncc1S(=O)(=O)NC(=O)Nc1ccc(Cl)c(Cl)c1`, the growth in the experiment with HCT-15 colon is 101%; in the experiment with HT29 colon, 102%; in the experiment with SNB-19 CNS, 96.8%; in the experiment with U251 CNS, 94.9%; in the experiment on PC-3 prostate, 91.9%; with SK-MEL-5 melanoma it was 120%. Moreover, the growth with UACC-62 melanoma is 66.7%; with LOX IMVI melanoma, 64.9%; in the experiment with SK-MEL-28 melanoma, 120%.
`COc1cc(/C=C/C(=O)c2c(C)nc3ccccc3c2C)ccc1OCCCCOc1cc2c(cc1OC)C(=O)N1CCC[C@H]1C=N2`: the growth with HCT-15 colon was -79.6% (active); with HT29 colon it was -73.3% (active); in the experiment on SNB-75 CNS it was -100% (active); in the experiment with SNB-19 CNS, -90.1% (active); with U251 CNS it was -97.8% (active); in the experiment on PC-3 prostate it was -24.6% (active). In addition, the growth was -100% (active) with SK-MEL-5 melanoma, -99.2% (active) with UACC-62 melanoma, -92.2% (active) in the experiment with LOX IMVI melanoma and -85.5% (active) with SK-MEL-28 melanoma.
For `COc1cc(Nc2nc(N[C@H]3CCCC[C@@H]3N)nc3cc[nH]c(=O)c23)cc(OC)c1`, the growth was 60.9% in the experiment on HCT-15 colon; 7.69% (active) with HT29 colon; 37.4% in the experiment on SNB-19 CNS; 44.3% in the experiment with U251 CNS; 44.6% in the experiment on PC-3 prostate; 57.7% in the experiment with SK-MEL-5 melanoma. Also, the results for the growth in the experiment on UACC-62 melanoma and in the experiment with LOX IMVI melanoma were 41.2% and -66.8% (active), respectively.
In the case of `O=C(c1ccccc1)c1c(/C=C/c2ccccc2)c2ccccc2[nH]c1=O`, the growth was 101% in the experiment on HCT-15 colon; 106% in the experiment with HT29 colon; 79.4% in the experiment on SNB-19 CNS; 90.5% in the experiment with U251 CNS; 89.5% in the experiment on PC-3 prostate; 96.4% with SK-MEL-5 melanoma. In addition, the growth in the experiment with UACC-62 melanoma was 70.3%; in the experiment with LOX IMVI melanoma, 105%; with SK-MEL-28 melanoma, 113%.
With `O=C1c2ccccc2-c2ccccc2C1(Cl)Cl`, the growth is -60.2% (active) in the experiment with HCT-15 colon; -38.4% (active) in the experiment with HT29 colon; -83.5% (active) in the experiment on SNB-19 CNS; -90.1% (active) in the experiment on U251 CNS; -29.5% (active) with PC-3 prostate; -95.5% (active) with SK-MEL-5 melanoma. Moreover, the growth is -83.4% (active) in the experiment on UACC-62 melanoma and -31.8% (active) in the experiment with LOX IMVI melanoma.
For `Cc1ccc(NS(=O)(=O)c2cc(C)ccc2C)cc1`, the growth with HCT-15 colon was 32.9%; in the experiment with HT29 colon, 10.8%; with SNB-19 CNS, 53.1%; with U251 CNS it was 36.8%; in the experiment with PC-3 prostate, 57.6%; in the experiment with SK-MEL-5 melanoma, 30.3%. Besides, the growth in the experiment with UACC-62 melanoma was 40%; with LOX IMVI melanoma, 41%; in the experiment with SK-MEL-28 melanoma it was 61.5%.
`O=C(O)C1CCCCN1c1nc(Cl)nc(Cl)n1` (stereo not drawn): the growth in the experiment with HCT-15 colon was 102%; with HT29 colon, 106%; in the experiment on SNB-19 CNS it was 102%; with U251 CNS, 104%; in the experiment with PC-3 prostate it was 99.3%; with SK-MEL-5 melanoma it was 97.3%. Also, the growth is 99.8% in the experiment on UACC-62 melanoma and 95.8% in the experiment on LOX IMVI melanoma.
In the case of `COc1cc2c(cc1OCCCCCn1c3ccccc3c3ccccc31)N=C[C@@H]1CCCN1C2=O`, the growth in the experiment on HCT-15 colon is -74.3% (active); with HT29 colon, -45.8% (active); with SNB-75 CNS, -11.3% (active); with SNB-19 CNS, -49.9% (active); with U251 CNS it was -58% (active); in the experiment on PC-3 prostate, -41.8% (active). The growth was -100% (active) in the experiment with SK-MEL-5 melanoma, -90.3% (active) in the experiment with UACC-62 melanoma, -64.8% (active) in the experiment on LOX IMVI melanoma and -78.8% (active) in the experiment with SK-MEL-28 melanoma.
With `COc1cc2c(cc1OCCCN1CCN(CCCn3c4ccccc4c4ccccc43)CC1)N=C[C@@H]1CCCN1C2=O`, the growth is -44.6% (active) in the experiment on HCT-15 colon; -17.2% (active) with HT29 colon; -98.9% (active) with SNB-75 CNS; -49.8% (active) in the experiment with SNB-19 CNS; -99.1% (active) with U251 CNS; -64.7% (active) with PC-3 prostate. Besides, the growth is -100% (active) in the experiment with SK-MEL-5 melanoma, -87.3% (active) in the experiment on UACC-62 melanoma, -91.2% (active) in the experiment with LOX IMVI melanoma and -98.3% (active) in the experiment on SK-MEL-28 melanoma.
Regarding `CCCCCc1cc[n+](CC(=O)c2ccc([N+](=O)[O-])cc2)cc1`, the growth with HCT-15 colon was 94.4%; with HT29 colon it was 21.5%; in the experiment on SNB-75 CNS it was 89.6%; in the experiment on SNB-19 CNS, 87.9%; with U251 CNS it was 48.4%; with PC-3 prostate, 59.5%. For the same compound, the growth with SK-MEL-5 melanoma is 22%; in the experiment on UACC-62 melanoma, 91.1%; in the experiment with LOX IMVI melanoma, 45.9%; in the experiment with SK-MEL-28 melanoma, 106%.
Take `O=[N+]([O-])c1cc(Cl)c2[nH]c3c(Cl)cc([N+](=O)[O-])cc3c2c1`: the growth is 11.3% in the experiment on HCT-15 colon; -38.3% (active) in the experiment with HT29 colon; 15.9% with SNB-19 CNS; -22.7% (active) with U251 CNS; 4.26% (active) with PC-3 prostate; -60.7% (active) in the experiment with SK-MEL-5 melanoma. Further, the growth was 9.86% (active) with UACC-62 melanoma and 6.56% (active) in the experiment on LOX IMVI melanoma.
In the case of `O=C(/C=C\c1cccc([N+](=O)[O-])c1)/C=C/c1cccc([N+](=O)[O-])c1`, the growth with HCT-15 colon is 73.5%; in the experiment on HT29 colon, 9.81% (active); with SNB-75 CNS, 94.3%; with U251 CNS, 22.6%; with PC-3 prostate it was 82.1%; in the experiment with SK-MEL-5 melanoma it was 100%. In addition, the growth was 78.1% in the experiment with UACC-62 melanoma, -89.7% (active) with LOX IMVI melanoma and 102% in the experiment with SK-MEL-28 melanoma.
